These results are taken from PubChem BioAssay (EPA / NIEHS).

Inconclusive results are not listed. Calls of active or inactive are those of the source. How the source made its calls: active means hit-call score of the fitted dose curve at least 0.9, where 1 is the maximum; inconclusive means response in the unintended direction; inactive means score below 0.9.

Chain of human Retinoic Acid Receptor beta (RARb), RARB (gene 5915) (P10826 whole entry, looked up): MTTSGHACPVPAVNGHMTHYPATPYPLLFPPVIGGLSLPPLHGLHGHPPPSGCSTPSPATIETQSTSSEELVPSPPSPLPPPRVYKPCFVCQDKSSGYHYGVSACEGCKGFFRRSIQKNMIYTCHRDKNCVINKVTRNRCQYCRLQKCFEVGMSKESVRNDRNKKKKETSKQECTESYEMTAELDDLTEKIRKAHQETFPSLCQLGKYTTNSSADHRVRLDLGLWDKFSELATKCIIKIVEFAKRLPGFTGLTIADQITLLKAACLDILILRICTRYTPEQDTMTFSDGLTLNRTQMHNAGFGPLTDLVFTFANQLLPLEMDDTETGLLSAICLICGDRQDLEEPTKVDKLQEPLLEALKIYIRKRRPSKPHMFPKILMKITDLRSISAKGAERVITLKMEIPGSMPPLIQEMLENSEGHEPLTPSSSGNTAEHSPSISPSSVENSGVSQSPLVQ

This assay addresses human Retinoic Acid Receptor beta (RARb), RARB (gene 5915) (UniProt P10826). As to the kind of experiment: ATG_RARb_TRANS: Attagene TRANS-FACTORIAL HepG2 Assay for human Retinoic Acid Receptor beta (AID 2283004). The protocol:
ATG_TRANS is a cell-based, multiplexed-readout assay that uses HepG2, a human liver cell line, with measurements taken at 24 hours after chemical dosing in a 24-well plate.ATG_RARb_TRANS is one of 30 assay component(s) measured or calculated from the ATG_TRANS assay. It is designed to make measurements of mRNA induction, a form of inducible reporter, as detected with fluorescence intensity signals by Reverse transcription polymerase chain reaction (RT-PCR) and Capillary electrophoresis technology.Data from the assay component ATG_RARb_TRANS was analyzed into 1 assay endpoint. This assay endpoint, ATG_RARb_TRANS, was analyzed in the positive analysis fitting direction relative to DMSO as the negative control and baseline of activity. Using a type of inducible reporter, measures of mRNA for gain-of-signal activity can be used to understand the reporter gene at the transcription factor-level as they relate to the gene RARB. Furthermore, this assay endpoint can be referred to as a primary readout, because this assay has produced multiple assay endpoints where this one serves a reporter gene function. To generalize the intended target to other relatable targets, this assay endpoint is annotated to the nuclear receptor intended target family, where the subfamily is non-steroidal.
Human liver HepG2 cells are transiently transfected with multiple reporter transcription units (MRTUs) in 6-well plates using FuGene 6 reagent (Roche; 3 ml FuGene/1 mg DNA). The MRTU constructs are regulated by a cis-regulating element (promoter). […] A major difference between the CIS and TRANS system is that in CIS activities of endogenous TFs are measured, whereas the TRANS assay evaluates changes in activities of exogenous, chimeric NR-Gal4 proteins. […] At the end of 24 hour incubation, total RNA was isolated using TriZol reagent (Invitrogen). The isolated RNA is then reverse-transcribed using oligo(dT) primer and Mo-MLV reverse transcriptase (Invitrogen) with DNAse I (Ambion) treatment for 30 min. The one-tenth of the produced cDNA was amplified by PCR using Taq DNA polymerase (Invitrogen) and two reporter sequence-specific primers. The PCR products were fluorescently labeled by primer extension with 6-arboxyfluorescein (6-FAM) 5'-labeled reporter sequence-specific primer (2 min at 95 C, 20 s at 68 C and 10 min at 72 C) and these products were digested with 5U of HpaI (New England Biolabs) for 2h at 37 C. The fragments were purified using Qiaquick PCR columns (Qiagen), analyzed on an ABI 3130xL genetic analyzer (Applied Biosystems) with peak positions identified by using a set of X-rhodamine (ROX)-labeled MapMarker1000 molecular weight standards (BioVentures). The raw capillary electrophoresis data was processed using Attagraph software (Attagene).
`O=C(CBr)c1ccc(O)cc1`: the call was inactive.
The value for `CCOC(=O)Cc1ccccc1` was “inactive”; that for `Cc1cccc(C)c1NC(=O)CN1CCCC1=O` was “inactive”; that for `CC(c1ccccc1)(c1ccc(O)cc1)c1ccc(O)cc1` was “inactive”.
Turning to `O=C(N[C@H]1CN2CCC1CC2)c1ccc2c(c1)OCCO2`, the result was inactive.
As to `Clc1cc(C(Cl)(Cl)Cl)cnc1Cl`, the outcome was inactive.
In the case of `CC(C)(c1ccc(O)c(-c2ccccc2)c1)c1ccc(O)c(-c2ccccc2)c1`, the result was inactive.
Take `COCC(=O)N(c1c(C)cccc1C)[C@H](C)C(=O)OC`: the compound was called inactive.
As for `C=CC(F)(C(F)(F)F)C(F)(F)C(F)(F)F` (stereo not given), the compound was called inactive.
For `NC(=O)c1ccc(N)nc1`, the call was inactive.
For `OC[C@@H](O)[C@H]1O[C@@H]2O[C@H](C(Cl)(Cl)Cl)O[C@@H]2[C@H]1O`, the outcome was inactive.
For the compound `Cc1cc(C(F)(C(F)(F)F)C(F)(F)F)ccc1NC(=O)c1cccc(I)c1C(=O)NC(C)(C)CS(C)(=O)=O`, the compound was classed as inactive.
Take `O=C(O)c1cc(I)cc(I)c1I`: the call was inactive.
Regarding `N#Cc1ccncc1`, the compound was called inactive.
Under `Clc1cccc(Cl)c1` stands “inactive”.
As for `O=C(Cl)OCCOCCOC(=O)Cl`, the compound was classed as inactive.
Under `O=S1OC[C@@H]2[C@H](CO1)[C@]1(Cl)C(Cl)=C(Cl)[C@@]2(Cl)C1(Cl)Cl` (stereo not given in full) stands “inactive”; under `CC(C)[C@@H](Nc1ccc(C(F)(F)F)cc1Cl)C(=O)OC(C#N)c1cccc(Oc2ccccc2)c1` (stereo not given in full), “inactive”.
Consider `Nc1c(Oc2ccccc2)cc(O)c2c1C(=O)c1ccccc1C2=O`, for which the outcome was inactive.
As to `CC(C)O.CC(C)O.OCCN(CCO)CCO.OCCN(CCO)CCO.[Ti]`, the call was inactive.
Regarding `O=[N+]([O-])c1c2ccccc2cc2ccccc12`, the outcome was inactive.
As to `FC(F)OCC(F)(F)C(F)(F)F`, the outcome was inactive.
On to `Oc1c(Br)cc(Br)cc1Br`, for which the result was inactive.
As to `O=C1c2ccccc2C(=O)C1C(=O)C(c1ccccc1)c1ccc(Cl)cc1` (stereo not given), the call was inactive.
Regarding `CC(C)=CC1C(C(=O)OCc2cccc(Oc3ccccc3)c2)C1(C)C` (stereo not given), the call was inactive.
Turning to `Cc1cc(Cl)ccc1OCCCC(=O)O`, the outcome was inactive.
`COc1nn(C(=O)NS(=O)(=O)c2ccccc2OC(F)(F)F)c(=O)n1C`: the call was inactive.
The value for `CC(C)CP(=S)(S)CC(C)C` was “inactive”.
As for `CCCCOP(=O)(CCCC)OCCCC`, the compound was classed as inactive.
Regarding `N#Cc1ccccc1N`, the compound was classed as inactive.
For `O=C=Nc1ccc(Cl)cc1`, the compound was classed as inactive.
Consider `O=CCCl`, for which the result was inactive.
For the compound `COc1ccccc1N`, the call was inactive.
The value for `OC(Cc1ccccc1Cl)(Cn1cncn1)C1(Cl)CC1` (stereo not given) was “inactive”.
Turning to `OC[P+](CO)(CO)CO`, the outcome was inactive.
`c1ccc2c(c1)Oc1ccccc1O2`: the compound was called inactive.
`CC(C)(C)c1cc([N+](=O)[O-])cc(C(C)(C)C)c1O`: the compound was called inactive.
Under `C=CCOC(N)=O` stands “inactive”; under `CC(C)(C1CCC(O)CC1)C1CCC(O)CC1` (stereo not given), “inactive”.
For the compound `ClCc1ccccc1CCl`, the result was inactive.
